These results are taken from PubChem BioAssay (NCATS).

Inconclusive results are not listed. The source made the active and inactive calls. Calls follow the shape of the dose curve; as a rule, active = well fitted curve in the direction sought with a large enough effect; inconclusive = small, poorly fitted or top-dose-only effect, or another doubt; inactive = no such curve, though single readings can be large; an effect the other way counts as inactive or inconclusive.

Experiment [1] in a line: qHTS of pediatric cancer cell lines to identify multiple opportunities for drug repurposing: Primary screen for BT-37 cells (AID 1347094). The method in brief:
(§1)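 Luminescence from CellTiter-Glo served as readout of metabolically active cells after 48 h compound exposure. Titrations: MIPE 11-point, from 0.78 nM; NPC 8-point, from 0.59 nM (final). Concentration-response curves came straight from the primary screen.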
In general terms: Quantitative high-throughput screening tests each substance at several concentrations.

A short description of experiment [2]: qHTS of pediatric cancer cell lines to identify multiple opportunities for drug repurposing: Primary screen for NB-EBc1 cells (AID 1347095). The method in brief: as §1
A short description of experiment [3]: qHTS of pediatric cancer cell lines to identify multiple opportunities for drug repurposing: Primary screen for U-2 OS cells (AID 1347096). Also: nearly all actives have a fitted effect of over 50% in size. The method, boiled down:
(§2)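 Viability after 48 h compound treatment at 37C, 500-1,000 cells/well, read as ATP luminescence with CellTiter-Glo. Primary screens used 11-point (MIPE, 0.78 nM-46 µM) or 8-point (NPC, 0.59 nM-46 µM) final concentrations; follow-up screens used 11-point dilutions.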

Experiment [4] in a line: qHTS of pediatric cancer cell lines to identify multiple opportunities for drug repurposing: Primary screen for Saos-2 cells (AID 1347097). Also: nearly all actives have a fitted effect of over 40% in size. The method in brief: as §1
A short description of experiment [5]: qHTS of pediatric cancer cell lines to identify multiple opportunities for drug repurposing: Primary screen for SK-N-SH cells (AID 1347098). Also: nearly all actives have a fitted effect of over 65% in size. The method, boiled down:
(§3)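 Cells (500-1,000/well) rested 5 h, then received compounds for 48 h; metabolically active cells were measured by CellTiter-Glo luminescence. Final concentrations spanned up to 46 µM (MIPE, 11-point) or 0.59 nM-46 µM (NPC, 8-point) in primary screens, 11-point in follow-ups.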

Experiment [6] is described as follows: qHTS of pediatric cancer cell lines to identify multiple opportunities for drug repurposing: Primary screen for NB1643 cells (AID 1347099). Also: nearly all actives have a fitted effect of over 50% in size. The method in brief: as §1
Experiment [7] is described as follows: qHTS of pediatric cancer cell lines to identify multiple opportunities for drug repurposing: Primary screen for LAN-5 cells (AID 1347100). The method, boiled down: as §2
Experiment [8] can be described thus: qHTS of pediatric cancer cell lines to identify multiple opportunities for drug repurposing: Primary screen for BT-12 cells (AID 1347101). Also: nearly all actives have a fitted effect of over 25% in size. The method in brief: as §3
Experiment [9] is described as follows: qHTS of pediatric cancer cell lines to identify multiple opportunities for drug repurposing: Primary screen for Rh18 cells (AID 1347102). Also: nearly all actives have a fitted effect of over 65% in size. The method, boiled down:
as §2

Experiment [10] in a line: qHTS of pediatric cancer cell lines to identify multiple opportunities for drug repurposing: Primary screen for OHS-50 cells (AID 1347103). Also: nearly all actives have a fitted effect of over 40% in size. The method, boiled down:
as §3

Experiment [11] in a line: qHTS of pediatric cancer cell lines to identify multiple opportunities for drug repurposing: Primary screen for RD cells (AID 1347104). Also: nearly all actives have a fitted effect of over 55% in size. The method in brief:
as §1

A short description of experiment [12]: qHTS of pediatric cancer cell lines to identify multiple opportunities for drug repurposing: Primary screen for control Hh wild type fibroblast cells (AID 1347106). Also: nearly all actives have a fitted effect of over 55% in size. The method, boiled down:
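Cells (500-1,000/well) in growth media were settled 5 h at 37 degrees C, then given compounds for 48 h. Viability was read as CellTiter-Glo luminescence. Primary runs used MIPE at 11 points (0.78 nM-46 µM) and NPC at 8 points (0.59 nM-46 µM); follow-ups used 11 points.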

Experiment [13] can be described thus: qHTS of pediatric cancer cell lines to identify multiple opportunities for drug repurposing: Primary screen for Rh41 cells (AID 1347108). Also: nearly all actives have a fitted effect of over 70% in size. The method, boiled down: as §1
Experiment [14] is described as follows: qHTS of pediatric cancer cell lines to identify multiple opportunities for drug repurposing: Confirmatory screen for NB1643 cells (AID 1347109). Also: nearly all actives have a fitted effect of over 45% in size. The method in brief: as §2
A short description of experiment [15]: qHTS of pediatric cancer cell lines to identify multiple opportunities for drug repurposing: Confirmatory screen for A673 cells (AID 1347110). Also: nearly all actives have a fitted effect of over 65% in size. The method, boiled down:
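A673 cells at 500-1,000 cells/well were dosed 5 h after plating, in dilution series up to 46 uM final; primary runs used 8 or 11 points and confirmatory runs used 11 points. Viability was read by CellTiter-Glo luminescence after 48 h, against DMSO and 2.3 uM bortezomib controls.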

Experiment [16] is described as follows: qHTS of pediatric cancer cell lines to identify multiple opportunities for drug repurposing: Confirmatory screen for SK-N-MC cells (AID 1347111).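 Also: cells exposed to compound for 48 h before the readout; nearly all actives have a fitted effect of over 70% in size.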 The method in brief:
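SK-N-MC cells at 500-1,000 cells/well in growth media were pre-incubated 5 h, then exposed to compounds at 11-point dilutions for 48 h at 37 degrees C, 5% CO2. Viability was read as CellTiter-Glo luminescence.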

Experiment [17] can be described thus: qHTS of pediatric cancer cell lines to identify multiple opportunities for drug repurposing: Confirmatory screen for BT-12 cells (AID 1347112). Also: nearly all actives have a fitted effect of over 55% in size. The method, boiled down: as §2
A short description of experiment [18]: qHTS of pediatric cancer cell lines to identify multiple opportunities for drug repurposing: Confirmatory screen for LAN-5 cells (AID 1347113). Also: nearly all actives have a fitted effect of over 65% in size. The method, boiled down: as §2
Experiment [19] is described as follows: qHTS of pediatric cancer cell lines to identify multiple opportunities for drug repurposing: Primary screen for MG 63 (6-TG R) cells (AID 1347105). Also: nearly all actives have a fitted effect of over 50% in size. The method, boiled down: as §1
Experiment [20] is described as follows: qHTS of pediatric cancer cell lines to identify multiple opportunities for drug repurposing: Primary screen for Rh30 cells (AID 1347107). Also: nearly all actives have a fitted effect of over 75% in size. The method, boiled down:
as §2
Potency is read from the fitted curve at half-maximal effect.

For `CO[C@@H]1[C@@H](O)[C@H](O)[C@@H](n2c3c(Cl)cccc3c3c4c(c5c6cccc(Cl)c6[nH]c5c32)C(=O)NC4=O)O[C@@H]1CO`, the Potency in experiment [1] is 0.273 µM (active); in experiment [2] it was 0.0935 µM (active); in [3], 4.69 µM (active); in [4], 0.296 µM (active); in [5] it was 1.21 µM (active); in experiment [6] it was 0.418 µM (active). Moreover, the Potency is 0.118 µM (active) in experiment [7]; 1.37 µM (active) in experiment [8]; 2.09 µM (active) in experiment [9]; 0.306 µM (active) in experiment [10]; 2.64 µM (active) in experiment [11]; 2.35 µM (active) in experiment [13]. The Potency in [14] was 1.85 µM (active); in [15], 0.827 µM (active); in [16], 0.928 µM (active); in [17] it was 4.65 µM (active); in experiment [18], 1.65 µM (active). In experiment [12], the Potency entry is “inactive”.

On to `CCN(CC)Cc1ccc2cc(COC(=O)Nc3ccc(C(=O)NO)cc3)ccc2c1`, for which the Potency in experiment [1] is 1.93 µM (active); in experiment [2] it was 0.833 µM (active); in experiment [3], 3.72 µM (active); in [4], 0.935 µM (active); in experiment [5], 1.52 µM (active); in experiment [6], 1.18 µM (active). Moreover, the Potency in [7] is 0.526 µM (active); in experiment [8] it was 3.06 µM (active); in [9], 0.743 µM (active); in experiment [10], 0.863 µM (active); in [11], 2.35 µM (active); in experiment [19], 4.69 µM (active). Moreover, the values for the Potency in [12], in [20] and in experiment [13] were 14.8 µM (active), 4.69 µM (active) and 0.935 µM (active), respectively. The Potency entry in experiment [14], in experiment [15], in experiment [16], in experiment [17] and in experiment [18] was “inactive” in each case.

`C=C1C[C@@]2(O)O[C@@]3(C[C@H]2C(C)C)[C@H](C)CC[C@H]13`: the Potency entry in [1], in [2], in [3], in [4], in [5] and in experiment [6] was “inactive” each time. The Potency result in [7], in experiment [8], in experiment [9], in [10], in experiment [11] and in experiment [19] was “inactive” in each case. The Potency entry in [12], in [20] and in experiment [13] was “inactive” each time.

For `CC(C=CC(=O)NO)=C[C@@H](C)C(=O)c1ccc(N(C)C)cc1`, the Potency is 1.22 µM (active) in [1]; 0.418 µM (active) in experiment [2]; 1.48 µM (active) in [3]; 0.935 µM (active) in [4]; 2.71 µM (active) in experiment [5]; 0.935 µM (active) in [6]. Further, the Potency in experiment [7] was 0.59 µM (active); in experiment [8] it was 1.93 µM (active); in [9], 0.526 µM (active); in [10], 0.863 µM (active); in experiment [11] it was 1.32 µM (active); in experiment [19], 2.35 µM (active). Besides, the Potency in experiment [12] was 10.5 µM (active); in experiment [20], 7.43 µM (active); in experiment [13], 1.48 µM (active); in experiment [14] it was 0.585 µM (active); in experiment [15] it was 0.827 µM (active); in experiment [16], 0.185 µM (active). Further, the Potency was 2.93 µM (active) in [17] and 0.414 µM (active) in experiment [18].

For `O=C(C=CC#Cc1cccc(NS(=O)(=O)c2ccccc2)c1)NO`, the Potency is 4.85 µM (active) in [1]; 0.833 µM (active) in experiment [2]; 2.96 µM (active) in experiment [3]; 2.35 µM (active) in experiment [4]; 3.41 µM (active) in experiment [5]; 1.18 µM (active) in [6]. The Potency in experiment [7] was 1.18 µM (active); in [8], 7.69 µM (active); in experiment [9], 1.66 µM (active); in experiment [11], 5.26 µM (active); in [19] it was 5.9 µM (active); in experiment [20] it was 11.8 µM (active). In addition, the Potency in experiment [13] was 2.96 µM (active); in [14] it was 2.33 µM (active); in [15], 1.65 µM (active); in [16], 0.414 µM (active); in experiment [17], 18.5 µM (active); in experiment [18] it was 2.61 µM (active). In addition, the Potency entry in experiment [12] is “inactive”.
